Where “and” joins values, the source holds several entries; their conditions need not be identical. Equal values may be shown once. Records with an inconclusive call do not appear. Some structures have more than one record in an assay (separate samples or runs), and their calls can disagree. Calls of active or inactive are those of the source. Unless noted, the call rests on the fitted dose curve; in most records, active means well fitted curve in the direction sought with a large enough effect in the repeat runs; inconclusive means weak or mixed curves; inactive means no such curve, though single readings can be large; an effect the other way counts as inactive or inconclusive.

This note sets out measurements from PubChem BioAssay (Tox21).

A short description of assay [1]: qHTS assay to identify small molecule agonists of the androgen receptor (AR) signaling pathway in the presence of an antagonist - cell viability counter screen (AID 1259379). Further: nearly all actives have a fitted effect of over 25% in size. Further: potency means the concentration at half of the fitted maximal effect. In short, it runs like this: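 Cells: MDA-kb2 (MMTV-luc, AR and GR elements), 3,000/well, 5 hr settle. Added: nilutamide 3.0uM final, then compounds (15 conc.). Incubation: 16 hr, 37C, no CO2. Read-out: CellTiter-Fluor, 1 hr, fluorescence.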

Assay [2] is described as follows: qHTS assay to identify small molecule agonists of the estrogen receptor beta (ER-beta) signaling pathway - cell viability counter screen (AID 1259380). Further: nearly all actives have a fitted effect of over 30% in size. Further: potency means the concentration at half of the fitted maximal effect. In a few lines:
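HEK293T ER-beta-UAS-bla; 2% CS-FBS; 6 hr pre-plate, 16 hr cpd at 37C/5% CO2; LiveBLAzer read first, then CellTiter-Glo 30 min RT, luminescence.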

Assay [3] can be described thus: qHTS assay to identify small molecule antagonists of the estrogen receptor beta (ER-beta) signaling pathway - cell viability counter screen (AID 1259382). Further: nearly all actives have a fitted effect of over 55% in size. Further: potency means the concentration at half of the fitted maximal effect. In a few lines: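 Cells: ER-beta-UAS-bla HEK293T, 2,000/well, 2% CS-FBS, 6 hr settle. Cpd + E2 (1nM final), 16 hr, 37C/5% CO2. Bla FRET substrate 2 hr RT, then CellTiter-Glo 30 min RT, luminescence.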
In general terms: qHTS replaces the single test concentration by a dilution series.

A short description of assay [4]: qHTS assay to identify small molecule agonists or antagonists of the thyroid stimulating hormone receptor (TSHR) signaling pathway - wild type cell line counter screen (AID 1259384; calls by dose curve). In a few lines: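 Counter screen in untransfected Hek293: compounds (15-point titration, triplicate) plus phosphodiesterase inhibitor Ro20-1724 added after 18 h plating; 30 min RT. Intracellular cAMP via competitive d2/cryptate immunoassay, 1 h incubation.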

The target in assay [5] is Thyrotropin receptor (Homo sapiens) (UniProt P16473). Briefly: qHTS assay to identify small molecule antagonists of the thyroid stimulating hormone receptor (TSHR) signaling pathway (AID 1259385; calls by dose curve; further: nearly all actives have a fitted effect of over 20% in size; further: potency means the concentration at half of the fitted maximal effect). In short, it runs like this: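 Antagonist mode: compound-treated TSHR-expressing HEK293 cells were stimulated with 1.5 ng/mL TSH (final) in presence of Ro20-1724 for 30 min at RT. HTRF cAMP detection after 1 h; each compound tested at 15 concentrations, triplicate.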

Assay [6] concerns the target Progesterone receptor (Homo sapiens) (UniProt P06401). Kind of assay: qHTS assay to identify small molecule agonists of the progesterone receptor (PR) signaling pathway (AID 1346784; calls by dose curve; further: nearly all actives have a fitted effect of over 30% in size). In a few lines:
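Reporter assay, GripTite PR-UAS-bla HEK 293T cells: 16 hr exposure to DMSO-dissolved compounds at 37C, 5% CO2, in steroid-depleted (2% charcoal-stripped FBS) medium; beta-lactamase measured by FRET fluorescence.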

The nature of assay [7]: qHTS assay to identify small molecule agonists of the progesterone receptor (PR) signaling pathway - cell viability counter screen (AID 1346799; calls by dose curve; further: nearly all actives have a fitted effect of over 45% in size). In a few lines:
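Multiplexed viability read: CellTiter-Glo luminescence, 30 min RT, following LiveBLAzer FRET measurement on PR-UAS-bla HEK293T cells exposed to compounds 16 hr.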

The nature of assay [8]: qHTS assay to identify small molecule antagonists of the TGF-beta/Smad signaling pathway - cell viability counter screen (AID 1346824). Further: nearly all actives have a fitted effect of over 50% in size. In short, it runs like this:
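Cytotoxicity counter-screen run in the same wells as the beta-lactamase Smad reporter read: CellTiter-Glo luminescence after 30 min at room temperature. HEK 293T SBE-bla cells had 5 hr compound exposure at 37 C with TGF-beta1 (0.25 ng/mL stock).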

Assay [9] is described as follows: qHTS assay to identify small molecule agonists of the TGF-beta/Smad signaling pathway - cell viability counter screen (AID 1346829). Further: nearly all actives have a fitted effect of over 45% in size. Further: potency means the concentration at half of the fitted maximal effect. In a few lines: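 Compound-treated SBE-bla HEK 293T cells (5 hr, 37 C) were assessed for viability with CellTiter-Glo in parallel with the reporter read.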
The target in assay [10] is Thyrotropin-releasing hormone receptor (Homo sapiens) (UniProt P34981). Briefly: qHTS assay to identify small molecule antagonists of the thyrotropin-releasing hormone receptor (TRHR) signaling pathway (AID 1346877; active means well fitted inhibition curve with a large enough effect in the repeat runs, not every such curve was filed as active; further: series mostly up to about 51 µM). In a few lines:
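Intracellular calcium fluorescence, read kinetically every second over 3 min, reports TRH-evoked signalling in HEK293 cells carrying TRHR. Test compounds were added 5 min ahead of a 1 nM TRH challenge.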

For assay [11] the target is unchanged. Briefly: qHTS assay to identify small molecule agonists of the thyrotropin-releasing hormone receptor (TRHR) signaling pathway (AID 1346891; calls by dose curve; further: series mostly up to about 58 µM). In a few lines:
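Readout was intracellular calcium fluorescence in TRHR-Hek293 cells. Cells were incubated 18 h, dye-loaded 2 h at 37 °C, and treated with compound in agonist mode.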

The nature of assay [12]: Human pregnane X receptor (PXR) small molecule agonists, qHTS cell viability counter screen (AID 1346977). Further: nearly all actives have a fitted effect of over 50% in size. Further: potency means the concentration at half of the fitted maximal effect. In a few lines:
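In each well, the PXR reporter HepG2 line was checked for viability: CellTiter-Fluor reagent added 23hr post-dosing, fluorescence read after 1hr incubation at 37C.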

Assay [13] is described as follows: Caspase-3/7 induction in HepG2 cells by small molecules, qHTS assay (AID 1346978). Further: nearly all actives have a fitted effect of over 15% in size. In short, it runs like this:
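Caspase-3/7 induction was measured by Caspase-Glo 3/7 luminescence (30 min, room temperature) after a 17 hr compound exposure of wild-type HepG2 cells seeded at 2,000 per well and pre-incubated 5 hr.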

Assay [14] can be described thus: Caspase-3/7 induction in CHO-K1 cells by small molecules, qHTS cell viability counter screen (AID 1346979). Further: nearly all actives have a fitted effect of over 35% in size. Further: potency means the concentration at half of the fitted maximal effect. In a few lines:
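Following a 5hr settling period, CHO-K1 cells at 1,500 per well received DMSO-dissolved compounds. Cell viability was quantified 16hr later by CellTiter-Fluor fluorescence, measured after 1hr with reagent at 37C.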

The target in assay [15] is Estrogen receptor (Homo sapiens) (UniProt P03372). Kind of assay: qHTS assay to identify small molecule agonists of the estrogen receptor alpha (ER-alpha) signaling pathway in the presence of an antagonist (AID 1259383; calls by dose curve; further: nearly all actives have a fitted effect of over 15% in size; further: potency means the concentration at half of the fitted maximal effect; on activation: top concentration of the series differs between compounds). In a few lines:
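VM7Luc4E2, endog. ER-alpha + 4×ERE-luc; charcoal-stripped FBS, phenol red-free, 5 d; 24hr plating; +10.0nM ICI-182,780 (final); cpds 15 conc, 22hr, 37C/5% CO2; ONE-Glo luminescence.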

Assay [16] concerns the target Progesterone receptor (Homo sapiens) (UniProt P06401). Kind of assay: qHTS assay to identify small molecule antagonists of the progesterone receptor (PR) signaling pathway (AID 1346795; active means well fitted inhibition curve with a large enough effect in the signal ratio in the repeat runs, not every such curve was filed as active; the % refers to the signal ratio; further: potency means the concentration at half of the fitted maximal effect). In short, it runs like this:
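Stimulus R5020 at 1 nM final; cells HEK293T PR-UAS-bla; medium with 2% charcoal-stripped FBS; compound exposure 16 hr at 37C, 5% CO2; detection by FRET beta-lactamase substrate, 2 hr, room temperature.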

Assay [17] can be described thus: qHTS assay to identify small molecule antagonists of the progesterone receptor (PR) signaling pathway - cell viability counter screen (AID 1346798). Further: nearly all actives have a fitted effect of over 50% in size. Further: potency means the concentration at half of the fitted maximal effect. In a few lines: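 In the same plates used for the beta-lactamase readout, cell viability of compound- and R5020-treated PR-UAS-bla HEK293T cells (16 hr, 37C) was assessed by CellTiter-Glo luminescence.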
Assay [18] in a line: qHTS assay to identify small molecule agonists of the TGF-beta/Smad signaling pathway (AID 1346859; active means well fitted activation curve with a large enough effect in the signal ratio in the repeat runs, not every such curve was filed as active; the % refers to the signal ratio; further: series mostly up to about 77 µM). In a few lines:
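Screening used HEK 293T SBE-bla cells at 4,000/well. Test agents: 5 hr, 37 C. Detection: FRET substrate, 2 hr RT, then excitation 405 nm with emissions at 460 and 530 nm.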

The target in assay [19] is Androgen receptor (Homo sapiens) (UniProt P10275). Kind of assay: qHTS assay to identify small molecule agonists of the androgen receptor (AR) signaling pathway in the presence of an antagonist (AID 1259381; calls by dose curve; further: nearly all actives have a fitted effect of over 15% in size). In a few lines: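 MDA-kb2 cells, 3,000/well, rested 5hr at 37C/0% CO2 → nilutamide 3.0uM final or buffer → compounds, 15 conc. → 16hr at 37C → ONE-Glo, 30min RT → luminescence.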

A short description of assay [20]: qHTS assay to identify small molecule agonists of the estrogen receptor alpha (ER-alpha) signaling pathway in the presence of an antagonist - cell viability counter screen (AID 1259386).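 Further: series mostly up to about 92 µM; cells exposed to compounds for 22 h at 37 °C before the viability read; nearly all actives have a fitted effect of over 30% in size.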 In short, it runs like this: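 VM7Luc4E2, stripped-serum pre-culture 5 d; 24hr plating; +ICI-182,780 10.0nM final; cpds 15 conc, 22hr, 37C/5% CO2; CellTiter-Fluor added at 21hr, fluorescence 1hr later.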
On the % scale 0 is the no-effect control and ±100 the full control effect.

Sequence of Estrogen receptor (Homo sapiens) (P03372 whole entry, looked up): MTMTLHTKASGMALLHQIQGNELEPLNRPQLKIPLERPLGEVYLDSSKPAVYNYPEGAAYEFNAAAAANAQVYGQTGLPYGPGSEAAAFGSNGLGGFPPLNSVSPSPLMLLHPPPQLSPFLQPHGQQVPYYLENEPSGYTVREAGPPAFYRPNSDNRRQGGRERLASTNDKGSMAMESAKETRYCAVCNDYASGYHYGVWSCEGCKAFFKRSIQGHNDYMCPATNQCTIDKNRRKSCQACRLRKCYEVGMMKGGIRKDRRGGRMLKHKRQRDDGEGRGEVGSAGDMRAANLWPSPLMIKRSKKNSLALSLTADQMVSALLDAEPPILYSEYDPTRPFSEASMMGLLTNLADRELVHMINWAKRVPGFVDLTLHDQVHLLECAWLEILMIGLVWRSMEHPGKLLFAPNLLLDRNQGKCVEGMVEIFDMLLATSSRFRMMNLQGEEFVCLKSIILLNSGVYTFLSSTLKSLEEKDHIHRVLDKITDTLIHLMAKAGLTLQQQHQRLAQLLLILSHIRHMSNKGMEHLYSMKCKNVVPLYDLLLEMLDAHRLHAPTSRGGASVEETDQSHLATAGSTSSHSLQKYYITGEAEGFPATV
Sequence of Thyrotropin receptor (Homo sapiens) (P16473 whole entry, looked up): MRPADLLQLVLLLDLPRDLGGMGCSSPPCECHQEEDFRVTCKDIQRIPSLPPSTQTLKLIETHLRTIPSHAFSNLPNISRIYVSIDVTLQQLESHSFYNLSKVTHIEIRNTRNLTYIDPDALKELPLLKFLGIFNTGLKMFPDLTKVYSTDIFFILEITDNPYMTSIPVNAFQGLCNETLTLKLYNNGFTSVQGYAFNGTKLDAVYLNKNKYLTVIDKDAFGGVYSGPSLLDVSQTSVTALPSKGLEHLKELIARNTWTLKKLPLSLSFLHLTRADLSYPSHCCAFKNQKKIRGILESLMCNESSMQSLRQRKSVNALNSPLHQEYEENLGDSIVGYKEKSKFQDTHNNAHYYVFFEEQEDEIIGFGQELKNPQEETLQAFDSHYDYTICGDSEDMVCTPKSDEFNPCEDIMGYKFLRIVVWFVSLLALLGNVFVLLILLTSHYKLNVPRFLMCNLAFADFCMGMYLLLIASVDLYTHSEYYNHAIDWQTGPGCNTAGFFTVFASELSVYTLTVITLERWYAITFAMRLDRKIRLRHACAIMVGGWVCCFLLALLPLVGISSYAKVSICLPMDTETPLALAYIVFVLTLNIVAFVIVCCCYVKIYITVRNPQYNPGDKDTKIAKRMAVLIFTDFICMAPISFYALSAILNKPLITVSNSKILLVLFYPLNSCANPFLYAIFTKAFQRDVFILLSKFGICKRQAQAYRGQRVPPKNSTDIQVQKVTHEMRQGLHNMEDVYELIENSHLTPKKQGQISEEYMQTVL
Sequence of Androgen receptor (Homo sapiens) (P10275 whole entry, looked up): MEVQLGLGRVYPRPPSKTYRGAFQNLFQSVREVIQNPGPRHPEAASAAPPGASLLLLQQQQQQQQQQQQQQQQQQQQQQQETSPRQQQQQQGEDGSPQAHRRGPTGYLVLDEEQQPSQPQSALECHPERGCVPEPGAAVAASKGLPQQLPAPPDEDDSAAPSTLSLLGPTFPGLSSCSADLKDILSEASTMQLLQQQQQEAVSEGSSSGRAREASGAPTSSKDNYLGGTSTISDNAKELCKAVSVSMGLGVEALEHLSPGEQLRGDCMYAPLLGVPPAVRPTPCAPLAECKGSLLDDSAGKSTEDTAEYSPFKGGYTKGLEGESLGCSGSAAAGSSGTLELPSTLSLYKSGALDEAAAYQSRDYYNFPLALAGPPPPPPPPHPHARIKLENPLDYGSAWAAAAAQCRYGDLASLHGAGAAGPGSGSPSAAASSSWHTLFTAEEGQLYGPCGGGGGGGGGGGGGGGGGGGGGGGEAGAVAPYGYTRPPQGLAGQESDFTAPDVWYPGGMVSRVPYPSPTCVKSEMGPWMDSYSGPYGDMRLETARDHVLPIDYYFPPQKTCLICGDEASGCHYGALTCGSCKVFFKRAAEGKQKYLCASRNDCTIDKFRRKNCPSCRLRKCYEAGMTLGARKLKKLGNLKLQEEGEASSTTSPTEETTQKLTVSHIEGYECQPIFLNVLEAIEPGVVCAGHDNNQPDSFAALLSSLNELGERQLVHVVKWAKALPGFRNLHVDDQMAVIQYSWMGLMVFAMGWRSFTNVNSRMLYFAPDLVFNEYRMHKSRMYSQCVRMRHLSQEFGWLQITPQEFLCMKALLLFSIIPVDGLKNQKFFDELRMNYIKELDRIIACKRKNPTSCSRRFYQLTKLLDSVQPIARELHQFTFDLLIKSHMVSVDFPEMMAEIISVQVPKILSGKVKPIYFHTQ
Sequence of Progesterone receptor (Homo sapiens) (P06401 whole entry, looked up): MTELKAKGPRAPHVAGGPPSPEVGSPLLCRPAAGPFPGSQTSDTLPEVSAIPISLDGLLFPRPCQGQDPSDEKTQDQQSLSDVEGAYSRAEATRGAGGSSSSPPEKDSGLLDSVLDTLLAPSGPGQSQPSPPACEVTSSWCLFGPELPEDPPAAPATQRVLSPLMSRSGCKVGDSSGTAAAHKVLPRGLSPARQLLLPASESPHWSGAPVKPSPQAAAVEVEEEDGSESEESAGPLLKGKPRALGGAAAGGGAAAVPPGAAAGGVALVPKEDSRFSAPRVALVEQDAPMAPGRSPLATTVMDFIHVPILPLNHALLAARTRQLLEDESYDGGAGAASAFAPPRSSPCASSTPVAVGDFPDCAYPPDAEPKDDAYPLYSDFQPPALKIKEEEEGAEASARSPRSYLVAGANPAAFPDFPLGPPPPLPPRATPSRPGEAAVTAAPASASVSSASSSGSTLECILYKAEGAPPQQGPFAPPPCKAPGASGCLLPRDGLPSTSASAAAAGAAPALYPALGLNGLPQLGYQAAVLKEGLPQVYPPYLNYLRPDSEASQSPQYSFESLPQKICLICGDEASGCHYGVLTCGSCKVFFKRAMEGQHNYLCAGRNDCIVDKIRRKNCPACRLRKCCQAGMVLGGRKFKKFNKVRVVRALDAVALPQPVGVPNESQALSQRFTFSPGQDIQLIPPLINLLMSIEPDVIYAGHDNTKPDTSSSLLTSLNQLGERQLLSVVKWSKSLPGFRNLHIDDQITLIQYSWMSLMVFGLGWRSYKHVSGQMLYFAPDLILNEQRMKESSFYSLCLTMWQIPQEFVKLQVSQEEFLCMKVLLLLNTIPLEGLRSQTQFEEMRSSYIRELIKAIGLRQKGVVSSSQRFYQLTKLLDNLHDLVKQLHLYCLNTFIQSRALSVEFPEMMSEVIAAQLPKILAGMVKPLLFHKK
Sequence of Thyrotropin-releasing hormone receptor (Homo sapiens) (P34981 whole entry, looked up): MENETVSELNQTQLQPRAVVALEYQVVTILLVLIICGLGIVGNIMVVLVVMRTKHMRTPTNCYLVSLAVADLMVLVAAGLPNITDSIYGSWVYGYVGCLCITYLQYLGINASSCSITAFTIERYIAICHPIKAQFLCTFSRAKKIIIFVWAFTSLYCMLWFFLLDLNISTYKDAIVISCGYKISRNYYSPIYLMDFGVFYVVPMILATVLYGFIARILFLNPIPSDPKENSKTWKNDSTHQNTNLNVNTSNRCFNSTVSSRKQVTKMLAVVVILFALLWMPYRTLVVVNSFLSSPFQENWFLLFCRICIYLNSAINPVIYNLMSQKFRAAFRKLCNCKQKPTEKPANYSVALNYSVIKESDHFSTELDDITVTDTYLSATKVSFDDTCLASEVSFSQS

Turning to `CCOP(=S)(OCC)Oc1ccc2c(C)c(Cl)c(=O)oc2c1`, the Potency result in [1], in assay [2], in assay [3], in [4], in assay [5] and in [6] was “inactive” throughout. Also, the Potency entry in [7], in [8], in assay [9], in assay [10], in [11] and in assay [12] was “inactive” in each case. Moreover, the Potency entry in assay [13] and in [14] was “inactive” throughout.

Consider `Nc1ccc(-c2ccc(N)cc2)cc1`, for which the Potency entry in assay [1], in assay [2], in assay [15], in [4], in [6] and in assay [16] was “inactive” each time. Further, the Potency result in assay [17], in assay [7], in assay [8], in [9], in assay [18] and in [10] was “inactive” in each case. The Potency result in [11], in [12], in [13] and in assay [14] was “inactive” in each case.

`Cc1cc(Cl)ccc1OCC(=O)O`: the Potency result in assay [1], in assay [2], in [3], in assay [15], in [4] and in assay [5] was “inactive” throughout. Further, the Potency entry in [20], in assay [6], in assay [16], in assay [17], in [7] and in assay [8] was “inactive” throughout. Also, the Potency result in assay [9], in assay [18], in [12], in assay [13] and in assay [14] was “inactive” in each case. Further, the result in [19] was inactive.

For `CC[N+](CC)(CC)CC`, the Potency entry in [1], in [2], in assay [3], in assay [4], in assay [5] and in [6] was “inactive” throughout. Besides, the Potency result in [16], in [17], in assay [7], in assay [8], in assay [9] and in assay [18] was “inactive” throughout. Moreover, the Potency result in assay [12], in assay [13] and in [14] was “inactive” in each case.

With `CCCCCCCCCCCCCC[P+](CCCCCC)(CCCCCC)CCCCCC`, the Potency in assay [1] was 9.73 µM (active) and 24.5 µM (active) and 2.43 µM (active); in [2], 12.2 µM (active) and 27.5 µM (active); in [3], 13.7 µM (active) and 27.5 µM (active) and inactive; in [5], 68.9 µM (active) and 69.1 µM (active) and inactive; in assay [17], 30.8 µM (active); in assay [9] it was 15.6 µM (active) and 24.7 µM (active) and inactive. Moreover, the Potency is 3.87 µM (active) and 6.16 µM (active) and 1.72 µM (active) in assay [12]; 4.35 µM (active) and 6.16 µM (active) and 2.73 µM (active) in assay [14]. The Potency entry in assay [15], in assay [4], in assay [6], in [16], in [18] and in [13] was “inactive” in each case.

As to `Cc1cc(Cl)ccc1N`, the Potency entry in assay [1], in assay [2], in assay [4], in assay [5], in assay [6] and in assay [16] was “inactive” each time. Moreover, the Potency result in assay [17], in assay [7], in assay [8], in [9], in assay [18] and in assay [10] was “inactive” in each case. Also, the Potency result in [11], in assay [12], in [13] and in [14] was “inactive” each time.

For the compound `Cc1cc(-c2ccc(N)c(C)c2)ccc1N`, the Potency result in assay [1], in assay [6], in [17], in assay [7], in [8] and in assay [9] was “inactive” each time. In addition, the Potency entry in assay [18], in assay [12], in [13] and in assay [14] was “inactive” in each case. Also, the Potency in [15] is 2.14 µM (active) and inactive; in assay [16], 61.8 µM (active) and 48.4 µM (active) and 17.2 µM (active).

`CCCCCCCCn1cc[n+](C)c1`: the Potency in assay [1] is 4.85 µM (active) [middle of 4 runs]; in [12], 9.68 µM (active) and 7.76 µM (active) and 8.72 µM (active); in assay [14], 54.1 µM (active) and 49 µM (active) and 55 µM (active). The Potency entry in assay [4], in assay [5], in assay [6], in [16], in assay [17] and in assay [8] was “inactive” each time. The Potency result in [9], in assay [18] and in assay [13] was “inactive” each time.
